Test results as given in PubChem BioAssay (Tox21).
Records with an inconclusive call do not appear. The source made the active and inactive calls. Unless noted, calls come from the whole dose curve; as a rule, active = well fitted curve in the direction sought with a large enough effect in the repeat runs; inconclusive = weak or mixed curves; inactive = no such curve, though single readings can be large; an effect the other way counts as inactive or inconclusive.

Columns and labels:
[1] = qHTS assay to identify small molecule antagonists of the vitamin D receptor (VDR) signaling pathway - cell viability counter screen (AID 743225); note: nearly all actives have a fitted effect of over 50% in size
Procedure, shortened: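 Parallel cytotoxicity test: VDR-UAS-bla HEK 293T, 3 nM (final) 1-alpha,25-dihydroxyvitamin D3 with test compound, 16 h, 37C. Endpoint is CellTiter-Glo luminescence in the same wells.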

[2] = qHTS assay to identify small molecule agonists of the NFkB signaling pathway - cell viability counter screen (AID 1159515; calls by dose curve; note: series mostly up to about 61 µM; nearly all actives have a fitted effect of over 55% in size)
Procedure, shortened: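 Viability in NFkB-bla ME-180 cells was measured by CellTiter-Glo luminescence, 30 min room temperature, in wells already treated 5 hr with compounds and read for reporter FRET.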

[3] = qHTS assay to identify small molecule agonists of the endoplasmic reticulum stress response signaling pathway (AID 1159516; active = well fitted activation curve with a large enough effect in the signal ratio in the repeat runs, not every such curve was filed as active; the % refers to the signal ratio)
Procedure, shortened: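 ER stress element reporter (bla) in HeLa. 1,500 cells/well, overnight attachment; 5 hr compound; 2 hr RT substrate; dual-emission fluorescence.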

[4] = qHTS assay to identify small molecule agonists of the endoplasmic reticulum stress response signaling pathway - cell viability counter screen (AID 1159517; calls by dose curve;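 note: HeLa cells carrying an ER stress response element beta-lactamase reporter; series mostly up to about 61 µM; nearly all actives have a fitted effect of over 50% in size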)
Procedure, shortened: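 ESRE-bla HeLa cells, 1,500 per well, seeded overnight then treated with compounds for 5 hr at 37 C. After the beta-lactamase read, viability in the same wells is measured by CellTiter-Glo luminescence after 30 min at room temperature.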

[5] = qHTS assay to identify small molecule antagonists of the retinoid-related orphan receptor gamma (ROR-gamma) signaling pathway - cell viability counter screen (AID 1159520); note: nearly all actives have a fitted effect of over 50% in size
Procedure, shortened: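 Tet-on ROR gamma CHO cells were given compounds for 2 hr, then doxycycline hyclate at 1 uM final, and incubated 16 hr at 37 C. Viability was measured as ATP content by CellTiter-Glo luminescence.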

[6] = target: Nuclear receptor ROR-gamma (Homo sapiens) (UniProt P51449); experiment: qHTS assay to identify small molecule antagonists of the retinoid-related orphan receptor gamma (ROR-gamma) signaling pathway (AID 1159521;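 note: CHO cells with doxycycline inducible ROR-gamma driving an RORE luciferase reporter; top concentration of the series differs between compounds; nearly all actives have a fitted effect of over 50% in size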)
Procedure, shortened: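 Decreased RORE-driven luciferase luminescence indicates antagonism. Tet-on RORγ CHO cells received compound, then 1 uM final doxycycline 2 h later; signal read after 16 h incubation.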

[7] = qHTS assay to identify small molecule agonists of the AP-1 signaling pathway - cell viability counter screen (AID 1159525; calls by dose curve; note: nearly all actives have a fitted effect of over 55% in size)
Procedure, shortened: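 AP-1-bla ME-180 cells in Opti-MEM with 0.5% dialyzed FBS, compound exposure 5 h at 37 C in 15-point titration. Viability read in the same wells as ATP content by CellTiter-Glo luminescence, normalised to tetra-n-octylammonium bromide and DMSO controls.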

[8] = qHTS assay to identify small molecule agonists of the AP-1 signaling pathway (AID 1159526; calls by dose curve)
[9] = target: Retinoic acid receptor RXR-alpha (Homo sapiens) (UniProt P19793); experiment: qHTS assay to identify small molecule agonists of the RXR signaling pathway (AID 1159527; calls by dose curve; note: nearly all actives have a fitted effect of over 35% in size)
Retinoic acid receptor RXR-alpha (Homo sapiens), sequence (P19793 whole entry, looked up): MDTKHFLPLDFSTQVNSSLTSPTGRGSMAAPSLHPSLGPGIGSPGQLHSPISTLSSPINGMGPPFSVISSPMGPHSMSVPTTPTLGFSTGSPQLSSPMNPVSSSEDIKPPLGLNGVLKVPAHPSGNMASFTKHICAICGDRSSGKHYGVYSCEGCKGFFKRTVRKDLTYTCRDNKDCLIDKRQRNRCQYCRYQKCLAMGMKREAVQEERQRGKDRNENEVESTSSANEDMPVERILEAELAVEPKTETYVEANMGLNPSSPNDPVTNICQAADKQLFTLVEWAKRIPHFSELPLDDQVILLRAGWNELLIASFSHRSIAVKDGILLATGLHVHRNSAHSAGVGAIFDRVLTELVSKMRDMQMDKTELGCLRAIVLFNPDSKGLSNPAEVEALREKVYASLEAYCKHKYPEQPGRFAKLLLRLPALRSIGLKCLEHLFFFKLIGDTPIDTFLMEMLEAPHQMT
Procedure, shortened: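 16 hr incubation of compound-treated RXR-alpha-UAS-bla HEK 293T cells (2% charcoal-stripped FBS, 37 C) preceded a 2 hr room-temperature LiveBLAzer FRET substrate step and blue/green fluorescence measurement.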

[10] = qHTS assay to identify small molecule agonists of the RXR signaling pathway - cell viability counter screen (AID 1159529)
Procedure, shortened: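 In this parallel viability measure, GeneBLAzer RXR-alpha HEK 293T cells (2% charcoal-stripped FBS) were given a 5 hr preincubation, treated with compounds 16 hr at 37 C, and read by CellTiter-Glo luminescence.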

[11] = qHTS assay to identify small molecule antagonists of the retinoid acid receptor (RAR) signaling pathway - cell viability counter screen (AID 1159551); note: nearly all actives have a fitted effect of over 35% in size
Procedure, shortened: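 Following overnight attachment, C3RL4 reporter cells received DMSO-dissolved compounds and then retinol (1 uM final). Six hours later at 37 C, ATP content was measured by CellTiter-Glo luminescence.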

[12] = qHTS assay to identify small molecule antagonists of the retinoic acid receptor (RAR) signaling pathway (AID 1159552; note: nearly all actives have a fitted effect of over 50% in size)
Procedure, shortened: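 C3RL4 RARE-luc cells, overnight plating; retinol 1 uM final added right after compound; 6 hr 37 C; luciferase read at 30 min RT.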

[13] = qHTS assay to identify small molecule agonists of the retinoic acid receptor (RAR) signaling pathway (AID 1159553)
Procedure, shortened: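 Cell line C3RL4, RARE luciferase reporter. Treatment: compounds in DMSO, 6 hr, 37 C, 5% CO2, after overnight plating. Detection: luminescence, 30 min RT after reagent.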

[14] = qHTS assay to identify small molecule antagonists of the estrogen related receptor (ERR) signaling pathway from Tox21 library - cell viability counter screen (AID 1224834); note: nearly all actives have a fitted effect of over 30% in size
Procedure, shortened: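 Viability readout (CellTiter-Fluor fluorescence, 30 min at 37 C) multiplexed with the ERR assay; cells treated 17.5 h at 37 C with compounds delivered in DMSO.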

[15] = target: Luciferin 4-monooxygenase (Photinus pyralis) (UniProt P08659); experiment: qHTS assay to identify small molecule inhibitors of firefly luciferase (AID 1224835); note: series mostly up to about 120 µM; nearly all actives have a fitted effect of over 25% in size
Luciferin 4-monooxygenase (Photinus pyralis), sequence (P08659 whole entry, looked up): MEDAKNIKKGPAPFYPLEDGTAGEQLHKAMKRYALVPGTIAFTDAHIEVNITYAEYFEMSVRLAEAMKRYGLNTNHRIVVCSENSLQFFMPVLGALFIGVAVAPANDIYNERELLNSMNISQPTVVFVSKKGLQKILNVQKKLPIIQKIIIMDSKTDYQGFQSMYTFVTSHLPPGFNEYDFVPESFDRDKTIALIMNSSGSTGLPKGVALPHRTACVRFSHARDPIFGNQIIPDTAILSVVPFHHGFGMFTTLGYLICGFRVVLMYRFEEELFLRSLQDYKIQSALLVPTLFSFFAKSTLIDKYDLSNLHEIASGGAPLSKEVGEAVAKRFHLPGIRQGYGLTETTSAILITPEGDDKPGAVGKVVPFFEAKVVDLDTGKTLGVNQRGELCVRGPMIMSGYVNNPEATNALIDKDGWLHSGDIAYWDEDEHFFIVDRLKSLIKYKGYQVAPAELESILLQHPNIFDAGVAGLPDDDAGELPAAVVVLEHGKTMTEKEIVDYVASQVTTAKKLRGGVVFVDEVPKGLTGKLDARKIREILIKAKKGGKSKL
Procedure, shortened: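 Biochemical qHTS: compounds run as interplate titrations against purified firefly enzyme, with D-luciferin and ATP each at its KM concentration. Light output recorded by CCD imaging.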

[16] = qHTS assay to identify small molecule agonists of the constitutive androstane receptor (CAR) signaling pathway - cell viability counter screen (AID 1224836); note: series mostly up to about 92 µM; nearly all actives have a fitted effect of over 45% in size
Procedure, shortened: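 Using CellTiter-Fluor, viability of HepG2 cells harbouring hCAR and CYP2B6-2.2kb was measured following 23 h incubation with a 15-concentration compound series plus PK11195 (0.75 uM final).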

[17] = qHTS assay to identify small molecule antagonists of the constitutive androstane receptor (CAR) signaling pathway - cell viability counter screen (AID 1224837); note: series mostly up to about 92 µM; nearly all actives have a fitted effect of over 45% in size
Procedure, shortened: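 Fluorescence from CellTiter-Fluor served as the viability signal. Human hepatoma HepG2 cells stably bearing hCAR and CYP2B6-2.2kb received compound plus CITCO (50 nM final) for 23 hr.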

[18] = target: Nuclear receptor subfamily 1 group I member 3 (Homo sapiens) (UniProt Q14994); experiment: qHTS assay to identify small molecule antagonists of the constitutive androstane receptor (CAR) signaling pathway (AID 1224838);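 note: HepG2 cells stably expressing hCAR with CYP2B6 luciferase reporter stimulated by CITCO; nearly all actives have a fitted effect of over 40% in size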
Nuclear receptor subfamily 1 group I member 3 (Homo sapiens), sequence (Q14994 whole entry, looked up): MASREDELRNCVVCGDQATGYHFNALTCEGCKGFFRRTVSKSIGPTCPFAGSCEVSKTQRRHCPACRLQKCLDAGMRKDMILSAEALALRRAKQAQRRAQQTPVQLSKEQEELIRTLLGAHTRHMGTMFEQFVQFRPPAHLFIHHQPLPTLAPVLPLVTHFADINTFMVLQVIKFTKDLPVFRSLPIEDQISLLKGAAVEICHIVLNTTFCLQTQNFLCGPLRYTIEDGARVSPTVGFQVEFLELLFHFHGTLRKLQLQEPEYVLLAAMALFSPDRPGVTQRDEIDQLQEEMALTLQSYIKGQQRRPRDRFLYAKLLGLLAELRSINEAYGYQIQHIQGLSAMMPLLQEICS
Procedure, shortened: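 Quantitative HTS in double-stable HepG2-CYP2B6-hCAR cells. After 4 h plating, cells get compound (15 concentrations) and CITCO at 50 nM final, incubate 24 h at 37 C, then ONE-Glo luminescence is read.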

[19] = target: Nuclear receptor subfamily 1 group I member 3 (Homo sapiens) (UniProt Q14994); experiment: qHTS assay to identify small molecule agonists of the constitutive androstane receptor (CAR) signaling pathway (AID 1224839);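 note: HepG2 cells stably carrying human CAR and a CYP2B6 luciferase reporter; series mostly up to about 92 µM; nearly all actives have a fitted effect of over 15% in size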
Procedure, shortened: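 Double-stable HepG2 cells (hCAR, CYP2B6-2.2kb) seeded 4 h before compound addition. Exposure 24 h with 0.75 uM PK11195 final. Luciferase detected by ONE-Glo.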

[20] = qHTS assay to identify small molecule antagonists of the estrogen related receptor signaling pathway with the pleiotropic PPARgamma coactivator (PGC) from Tox21 10K library - cell viability counter screen (AID 1224840; active = well fitted cell-killing curve with a large enough effect in the repeat runs, not every such curve was filed as active; note: nearly all actives have a fitted effect of over 40% in size)
Procedure, shortened: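 Compounds in DMSO, alongside positive and negative controls, were pinned onto PGC/ERR cells (2,000 per well). Exposure lasted 17.5 hours at 37 C, followed by a 30-minute CellTiter-Fluor incubation and fluorescence reading.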

Measured: Potency

C[C@H]1COc2c(C3(N)CC3)c(F)cc3c(=O)c(C(=O)O)cn1c23
inactive: [1] | [2] | [3] | [4] | [5] | [6] | [7] | [8] | [9] | [10] | [11] | [12] | [13] | [14] | [15] | [16] | [17] | [18] | [19] | [20]

Clc1cc(Cl)c(Cl)c(Cl)c1Cl
inactive: [1] | [2] | [3] | [4] | [5] | [6] | [7] | [8] | [9] | [10] | [11] | [12] | [13] | [14] | [15] | [16] | [17] | [18] | [19] | [20]

O=P(O)(O)C(O)(Cc1cccnc1)P(=O)(O)O
inactive: [2] | [3] | [4] | [5] | [6] | [7] | [8] | [9] | [10] | [11] | [12] | [13] | [14] | [15] | [16] | [17] | [18] | [19] | [20]

CC(C)C(C)C
inactive: [2] | [3] | [4] | [5] | [6] | [7] | [8] | [9] | [10] | [11] | [12] | [13] | [14] | [15] | [16] | [17] | [18] | [19] | [20]

CCCCS
inactive: [2] | [3] | [4] | [5] | [6] | [7] | [8] | [9] | [10] | [11] | [12] | [13] | [14] | [15] | [16] | [17] | [18] | [19] | [20]

CN(C)c1ccncc1
inactive: [1] | [2] | [3] | [4] | [5] | [6] | [7] | [8] | [9] | [10] | [11] | [12] | [13] | [14] | [15] | [16] | [17] | [18] | [19] | [20]

Cc1ccc(S(=O)(=O)NC(=O)NN2CC3CCCC3C2)cc1 (stereo not given)
inactive: [1] | [2] | [3] | [4] | [5] | [6] | [7] | [8] | [9] | [10] | [11] | [12] | [13] | [14] | [15] | [16] | [17] | [18] | [19] | [20]

COc1cc(NS(=O)(=O)c2ccc(N)cc2)ncn1
inactive: [1] | [2] | [3] | [4] | [5] | [6] | [7] | [8] | [9] | [10] | [11] | [12] | [13] | [14] | [15] | [16] | [17] | [18] | [19] | [20]

Cc1ccc(Br)cc1
inactive: [1] | [2] | [3] | [4] | [5] | [6] | [7] | [8] | [9] | [10] | [11] | [12] | [13] | [14] | [15] | [16] | [17] | [18] | [19] | [20]

CCCCN1C(=O)c2ccccc2C1=O
inactive: [1] | [2] | [3] | [4] | [5] | [6] | [7] | [8] | [9] | [10] | [11] | [12] | [13] | [14] | [15] | [16] | [17] | [18] | [19] | [20]

CCCCNCC
inactive: [1] | [2] | [3] | [4] | [5] | [6] | [7] | [8] | [9] | [10] | [11] | [12] | [13] | [14] | [15] | [16] | [17] | [18] | [19] | [20]

O=c1[nH]c(=O)c2cn[nH]c2[nH]1
inactive: [2] | [3] | [4] | [5] | [6] | [7] | [8] | [9] | [10] | [11] | [12] | [13] | [14] | [15] | [16] | [17] | [18] | [19] | [20]

CCCCCCCCOCCC#N
inactive: [1] | [2] | [3] | [4] | [5] | [6] | [7] | [8] | [9] | [10] | [11] | [12] | [13] | [14] | [15] | [16] | [17] | [18] | [19] | [20]

C/C=C/C(=O)CCCC
inactive: [2] | [3] | [4] | [5] | [6] | [7] | [8] | [9] | [10] | [11] | [12] | [13] | [14] | [15] | [16] | [17] | [18] | [19] | [20]
